Compound activity as filed in PubChem.
TGFb SMAD3 inh = inhibitors of TGF-b signaling | HepG2 CAGA-GFP TGF-b/SMAD3 reporter, GFP fluorescence, 18 h; TGF-beta stimulated, 500 pg/mL final | 410,000 tested, 1.2% active | Potency, µM (highest dose often 46.1 µM), hits mostly inhibitors; also: nearly all actives have a fitted effect of over 65% in size
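HEPG2 CAGA-GFP cells (1000/well, DMEM with 1% FBS) were pre-incubated 2 h at 37 degrees C, given compound by pin tool, then stimulated with TGF-beta at 500 pg/mL final for 18 h before per-cell GFP fluorescence imaging.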
Nrf2 inh = Nrf2 pathway inhibition; AID 504444; 360,000 tested, 2.1% active; Potency, µM (series often up to 46 µM), most hits filed as inhibitors; A549 ARE-Fluc reporter, luciferase luminescence, 18-24 h; also: nearly all actives have a fitted effect of over 60% in size
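Concentration-response testing used A549 ARE_Fluc cells at 5000 cells/well. Following an 18-24 h compound incubation, viability was read by fluorescence (Ex 405/Em 525) and luciferase output by luminescence.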
ATXN2 expr inh = ATXN2 expression inhibition; HEK-293 ATXN2-luciferase reporter, luminescence, 24 h; Potency, µM (series often up to 57 µM), most hits filed as inhibitors; 360,000 tested, 0.72% active; also: nearly all actives have a fitted effect of over 55% in size
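qHTS (up to 57 uM final) was run with 24 h compound exposure of reporter cells at 37 °C. Each well was multiplexed: SteadyGlo luminescence measured ATXN2-luciferase expression after a fluorogenic Gly-Phe-AFC viability readout (25 uM final).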
A549 tox = A549 cytotoxicity, counter-screen for Nrf2 inhibitors; A549 ARE-Fluc cells, CellTiter-Fluor viability, 18-24 h; Potency, µM (top dose mostly 46 µM), usual class: inhibitors; 390,000 tested, 0.16% active
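A549 ARE_Fluc cells in 5% FBS OPTI-MEM were exposed to compounds in concentration-response for 18-24 h at 37 deg C. Viability was read by CellTiter-Fluor fluorescence (Ex 405/Em 525) after 30 min, before the luciferase read.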
HepG2 viability = counter-screen for TGF-b inhibitors: cytotoxicity in HepG2 cells; HepG2 CAGA-GFP viability, ATP luminescence, 18 h; Potency, µM (top dose mostly 46.1 µM), hits mostly cytotoxic; 410,000 tested, 0.76% active
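CellTiter-Glo luminescence gave cytotoxicity after 18 hours at 37 degrees C. The cells were HepG2 CAGA-GFP in 1% FBS DMEM, stimulated with 500 pg/mL TGF-beta after compound addition. %Activity was normalised to no-cell wells (complete cell-killing) and DMSO (no toxicity), and curves were fitted and classified.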
S2 tox = viability counter-screen for ATXN expression inhibitors; S2 cells (HEK-293 line with an ATXN2-luciferase reporter) viability, CellTiter-Fluor protease fluorescence, 24 h; Potency, µM (doses to about 56.7 µM), actives largely listed as cytotoxic; 400,000 tested, 0.49% active; AID 651635; also: nearly all actives have a fitted effect of over 40% in size
Numbers stand for hits; ! = not confirmed by another sample. Shown are actives, neighbours in structure and some others; about 3.8% of the full set was active somewhere. Calls follow the shape of the dose curve; as a rule, active = well fitted curve in the direction sought with a large enough effect; inconclusive = small, poorly fitted or top-dose-only effect, or another doubt; inactive = no such curve, though single readings can be large; an effect the other way counts as inactive or inconclusive.

CCOc1ccc(CCNC(=O)COC(=O)c2oc3ccccc3c2COC)cc1OCC was read as TGFb SMAD3 inh inactive, Nrf2 inh inactive, ATXN2 expr inh inactive, A549 tox inactive, HepG2 viability inactive and S2 tox inactive.
Cc1cc(N2CCN(Cc3nc(-c4ccc(Cl)cc4)oc3C)CC2)cc(C)n1 was read as TGFb SMAD3 inh inconclusive, Nrf2 inh inactive, ATXN2 expr inh inconclusive, A549 tox inactive, HepG2 viability inactive and S2 tox inactive.
CCCOc1ccc(/C=C/C(=O)OCC(=O)N(C)c2c(N)n(Cc3ccccc3)c(=O)[nH]c2=O)cc1OCC was read as TGFb SMAD3 inh inactive, Nrf2 inh inactive, ATXN2 expr inh inactive, A549 tox inactive, HepG2 viability inactive and S2 tox inactive.
For O=C(CBr)c1ccc(Oc2ccc(C(=O)C[n+]3ccccc3Cl)cc2)cc1 the results were TGFb SMAD3 inh inconclusive and HepG2 viability inactive.
CC(C)NC(=O)Nc1ccc2c(c1)C(=O)N([C@H](C)CO)C[C@H](C)[C@@H](CN(C)S(=O)(=O)c1cn(C)cn1)O2 was read as TGFb SMAD3 inh inactive, Nrf2 inh inactive, ATXN2 expr inh inactive, A549 tox inactive, HepG2 viability inactive and S2 tox inactive.
Screening Clc1cccc(Cc2c(-c3ccco3)nc3ccc(Cl)cn23)c1 returned TGFb SMAD3 inh 18µM, ATXN2 expr inh inconclusive and HepG2 viability inactive.
Screening COc1ccc(N2CCN(C(CNS(C)(=O)=O)c3ccco3)CC2)cc1 (stereo unspecified) returned TGFb SMAD3 inh inactive, Nrf2 inh inactive, ATXN2 expr inh inactive, A549 tox inactive, HepG2 viability inactive and S2 tox inactive.
Screening O=C(c1ccccc1)c1ccc(OCC(O)CNCc2ccc(F)cc2)cc1 (stereo unspecified) returned TGFb SMAD3 inh inconclusive, Nrf2 inh inactive, ATXN2 expr inh inactive, A549 tox inactive and HepG2 viability inactive.
Cc1nn(CCCC(=O)NCCc2ccc(Cl)cc2)c(=O)c2c1sc1ccccc12 was read as TGFb SMAD3 inh inactive, Nrf2 inh inconclusive, A549 tox inconclusive and HepG2 viability inactive.
For COc1ccccc1N(C)S(=O)(=O)c1ccc(C(=O)Nc2cccc(Br)c2)cc1 the results were TGFb SMAD3 inh inactive, Nrf2 inh 16µM, ATXN2 expr inh inactive, A549 tox inactive, HepG2 viability inactive and S2 tox inactive.
Screening COc1ccc(N/N=C/c2c(C(=O)O)ccc3ccccc23)cc1 returned TGFb SMAD3 inh 2.24µM, Nrf2 inh inconclusive, A549 tox inactive, HepG2 viability inactive and S2 tox inconclusive.
COc1ccc(-n2c(C)nc3c(cnn3-c3ccc(Cl)cc3)c2=O)cc1 was read as TGFb SMAD3 inh inactive, Nrf2 inh inconclusive, ATXN2 expr inh inactive, A549 tox inactive, HepG2 viability inactive and S2 tox inconclusive.
O=C(CNC(=O)c1ccc(-c2ccccc2)cc1)OCc1c(F)cccc1Cl was read as TGFb SMAD3 inh inactive, Nrf2 inh inactive, ATXN2 expr inh inactive, A549 tox inactive, HepG2 viability inactive and S2 tox inactive.
`C=CC(=O)Nc1sc2c(c1C(N)=O)CCCC2` gave TGFb SMAD3 inh 15.8µM, Nrf2 inh inactive, ATXN2 expr inh inconclusive, A549 tox inactive, HepG2 viability inactive and S2 tox inconclusive.
`O=C(N/N=C/c1c(O)ccc2ccccc12)c1ccc(Br)o1` gave TGFb SMAD3 inh inactive, Nrf2 inh inconclusive, ATXN2 expr inh 2.8µM, A549 tox inconclusive and HepG2 viability inactive.
Screening OC(c1ccc(F)cc1)c1ncc(-c2ccc(Oc3ccccc3)cc2)[nH]1 (stereo unspecified) returned TGFb SMAD3 inh inconclusive, ATXN2 expr inh inactive, HepG2 viability 16µM and S2 tox inconclusive.
Screening CCN(CC)CCCN=C1N[C@@H](c2cccc(C(F)(F)F)c2)C(C(=O)OC)=C(C)N1CC returned TGFb SMAD3 inh inconclusive, Nrf2 inh inactive, ATXN2 expr inh inconclusive, A549 tox inconclusive, HepG2 viability inactive and S2 tox 22.4µM.
Screening O=C(O)C(CO)N=Cc1c(O)c2ccccc2oc1=O (stereo unspecified) returned TGFb SMAD3 inh inactive, Nrf2 inh 6.5µM, ATXN2 expr inh inactive, A549 tox inconclusive, HepG2 viability inactive and S2 tox inactive.
CCn1nc(-c2ccc(C)cc2)nc2c(=O)n(C)c(=O)nc1-2 was read as TGFb SMAD3 inh 0.501µM, Nrf2 inh inconclusive, A549 tox inconclusive and HepG2 viability 0.708µM.
O=C(CN1Cc2ccccc2OC(c2ccsc2)C1)NCc1ccc2c(c1)OCO2 (stereo unspecified) was read as S2 tox inactive.
For CN(C)CC(O)COC(c1ccc(Cl)cc1)c1ccc(Cl)cc1 (stereo unspecified) the results were TGFb SMAD3 inh inconclusive, Nrf2 inh inconclusive, ATXN2 expr inh inconclusive, A549 tox inactive, HepG2 viability 15.8µM and S2 tox inconclusive.
Screening COC(=O)[C@H](Cc1ccccc1)NC(=O)N1CCCCCC1 returned TGFb SMAD3 inh inactive, Nrf2 inh inconclusive, ATXN2 expr inh inactive, A549 tox inactive, HepG2 viability inactive and S2 tox inactive.
CC(C)Oc1ccc(CNC(=O)CC(c2ccccc2)c2cc(Cl)ccc2O)cc1 (stereo unspecified) was read as TGFb SMAD3 inh inconclusive, Nrf2 inh inconclusive, ATXN2 expr inh inconclusive, A549 tox inconclusive, HepG2 viability 16µM and S2 tox inconclusive.
For CCOc1ccccc1CNC(=O)C1CCN(C(=O)N2CC(CC)Oc3ccc(C)cc32)CC1 (stereo unspecified) the results were TGFb SMAD3 inh 10µM, Nrf2 inh inconclusive, A549 tox inactive and HepG2 viability inactive.
Screening Oc1c(I)cc(Cl)c2cccnc12 returned TGFb SMAD3 inh 16µM, Nrf2 inh inconclusive, ATXN2 expr inh 32µM!, A549 tox inactive, HepG2 viability inactive and S2 tox inconclusive.
For c1ccc(N2CCN(c3nc(NCc4ccco4)c4ccccc4n3)CC2)cc1 the results were TGFb SMAD3 inh inconclusive, Nrf2 inh inconclusive, ATXN2 expr inh inconclusive, A549 tox inconclusive, HepG2 viability inactive and S2 tox inconclusive.
COc1ccc(OC)c(/C=C/c2c3ccccc3cc[n+]2C)c1 was read as TGFb SMAD3 inh inactive and HepG2 viability inactive.
